Shown are actives, neighbours in structure and some others; about 3.5% of the full set was active somewhere.
TEAD-YAP block: TEAD-YAP interaction inhibition | HEK-TIYL cells, TEAD-Gal4/YAP UAS-luciferase luminescence | inhibition, % at 9.12 µM | 1.4% of 640,000 active; in the data active = inhibition above about 32%;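 also: 0% = median of test compound wells and 100% = reference inhibitor wells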
GPR151 activ: activates the human receptor GPR151 | activation, % at 11.2 µM | PathHunter beta-arrestin GPR151 cells, luminescence | 1% of 650,000 active; in the data active = activation above about 4.9%;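 also: 0% = median of compound wells and 100% = cells with positive control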
Target sequence (Q8TDV0 whole entry, looked up): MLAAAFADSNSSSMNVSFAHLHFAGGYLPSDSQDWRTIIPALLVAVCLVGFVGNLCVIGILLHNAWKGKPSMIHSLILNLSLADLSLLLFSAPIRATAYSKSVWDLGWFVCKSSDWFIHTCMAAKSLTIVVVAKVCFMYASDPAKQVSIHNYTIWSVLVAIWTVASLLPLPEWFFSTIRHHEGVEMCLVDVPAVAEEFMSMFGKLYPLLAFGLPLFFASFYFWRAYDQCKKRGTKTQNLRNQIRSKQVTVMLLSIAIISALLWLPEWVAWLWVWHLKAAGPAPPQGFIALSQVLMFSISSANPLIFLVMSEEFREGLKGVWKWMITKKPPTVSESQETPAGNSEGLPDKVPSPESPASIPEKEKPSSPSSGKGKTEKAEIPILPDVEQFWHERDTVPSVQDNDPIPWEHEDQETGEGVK
MITF inh: human MITF inhibition, primary screen. inhibition, % at 2.6 µM. AlphaScreen MITF homodimerization, bead proximity signal. 0.91% of 650,000 active. AID 1259374. O75030; in the data active = inhibition above about 50%;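 also: 0% = vehicle wells with protein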
FBW7 activator: activators of human E3 ligase FBW7 | Q969H0 | AlphaScreen FBW7–phospho-cyclin E peptide binding, activator screen | normalized activity (activation), % at 26.1 µM | 0.13% of 650,000 active | AID 1259310; in the data active = normalized activity above about 1.9%;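 also: purified mutant Fbw7 with reduced substrate affinity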
MITF inh conf: confirmation of human MITF inhibitors; shares compounds with MITF inh; AlphaScreen MITF homodimerization, biotin/His-MITF beads; inhibition, % at 2.6 µM; 16% of 4,700 active; AID 1259372;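 active = inhibition above a cutoff derived from the DMSO control wells, cut at about 28% in these data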;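 also: 0% = MITF dimer wells with DMSO only; inhibitors lower the bead chemiluminescence by keeping MITF from dimerizing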
AS interf ctr: counter-screen: compounds optically interfering with AlphaScreen; inhibition, % at 2.6 µM; shares compounds with MITF inh; LysRS AlphaScreen counterscreen, signal interference, triplicate; 7.6% of 4,700 active;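 active = inhibition above a cutoff derived from the DMSO control wells, cut at about 30% in these data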
An asterisk follows results filed as active; . = no result given.

SMILES	TEAD-YAP block	GPR151 activ	MITF inh	FBW7 activator	MITF inh conf	AS interf ctr
COc1ccc(S(=O)(=O)CCC(=O)N2CCN(c3cccc(C)c3C)CC2)cc1	0	1	63*	0	16	9
COCCNc1cc(-c2ccccn2)nc(-c2ccccn2)n1	22	1	116*	-1	118*	100*
COc1cc2nc(CN3CCCCCCC3)[nH]c(=O)c2cc1OC	-1	0	8	0	.	.
COc1cccc(CN2CCN(C(=O)c3ccco3)CC2)c1OC	-5	0	57*	0	8	18
N#CC1=C(SCC(=O)Nc2ccccc2Cl)NC(=O)CC1c1ccc(F)cc1 (centres undefined)	6	0	3	0	.	.
COC(=O)c1cnn(C(=O)c2ccccc2OC)c1N	4	-2	5	0	.	.
CCC(Sc1nc2nc(C)c(Cc3ccccc3Cl)c(C)n2n1)C(=O)N(CC)CC (centres undefined)	0	1	-1	0	.	.
Cc1ccc(CN2CCN(S(=O)(=O)c3ccccc3)CC2)cc1	-3	3	71*	1	-5	5
Cc1ccccc1CN1CCN(C(=O)c2cccnc2)CC1	-7	1	61*	0	18	-1
Cc1ccc(NC(=O)c2cc3c(=O)n4ccccc4nc3s2)cc1Cl	-14	-1	5	0	.	.
O=[N+]([O-])c1cccc(CN2CCN(Cc3ccccn3)CC2)c1	-2	0	101*	0	-8	-2
O=[N+]([O-])c1ccccc1OCCCCN1CCNCC1	-10	0	67*	0	4	6
Fc1cccc(CN2CCN(C3CCCC3)CC2)c1	3	0	52*	0	-17	-8
CC(=O)Nc1ccc(C(=O)Oc2ccc(Br)cc2)cc1	7	0	-1	0	.	.
COc1ccc(CN2CCN(C(=O)c3ccccc3)CC2)c(OC)c1	15	0	60*	0	9	9
CC(c1ccccn1)N(CCN(C)C)C(=S)Nc1cccc(F)c1 (centres undefined)	4	2	88*	-2	42*	96*
c1cc(NC2CCCNC2)n2ncc(-c3ccoc3)c2n1 (centres undefined)	-62	1	68*	0	11	17
O=C(N/N=C/c1ccc([N+](=O)[O-])cc1)C(=O)N/N=C/c1ccc([N+](=O)[O-])cc1	4	4	-14	0	.	.
Cc1cccn2cc(-c3c[nH]c4ccccc34)nc12	-46	1	1	0	.	.
Cc1cccc(NC(c2cccc(O)c2)c2ccc3ccc(C)nc3c2O)n1 (centres undefined)	11	0	17	0	.	.
Cc1cc(C)c(C2C(C#N)=C(N)Oc3n[nH]c(C)c32)cc1COc1ccc(F)cc1 (centres undefined)	0	0	6	0	.	.
COc1ccc(CN2CCN(C(=O)c3ccncc3)CC2)cc1	-1	2	75*	0	4	16
CC(C)(C)c1cc(C(=O)N=Nc2c(O)[nH]c(=O)[nH]c2=O)n[nH]1	-1	1	32	0	.	.
CN1CCN(CCCOc2ccc(C#N)cc2)CC1	13	0	2	0	.	.
Clc1ccc(CN2CCN(C3CCCCCC3)CC2)cc1	-3	0	74*	1	-5	3
SMILES	TEAD-YAP block	GPR151 activ	MITF inh	FBW7 activator	MITF inh conf	AS interf ctr
CCC(C)c1ccc(OCCNCCO)cc1 (centres undefined)	-1	1	56*	0	-17	-8
O=C(COc1ccc(Br)cc1)NCc1nc(-c2ccc(Cl)cc2)no1	-6	0	56*	0	-17	-6
O=C(c1cccc([N+](=O)[O-])c1)N(Cc1ccc(Br)cc1)c1ccccc1I	6	0	-1	0	.	.
O=C(N1CCCCCC1)C1(S(=O)(=O)c2ccc(Cl)cc2)CC1	11	1	62*	0	3	-1
CCOc1ccc(NC(=O)CN(c2cc([N+](=O)[O-])ccc2C)S(C)(=O)=O)cc1	-15	1	-4	0	.	.
CN(C)CCCN(CCCN(C)C)Cc1ccc(F)cc1	3	1	64*	0	-10	10
Cc1cc(C(=O)N2CCN(CC(=O)c3cccs3)CC2)no1	-4	0	61*	0	7	12
Nc1ncnc(N/N=C/c2cc([N+](=O)[O-])ccc2OC(F)F)c1[N+](=O)[O-]	-40	-1	4	0	.	.
O=C(c1ccccc1)c1ccc(C(=O)N2CCN(c3ccccc3)CC2)o1	-29	0	-4	0	.	.
Cc1cc(Cl)ccc1NC(=O)C(=O)N/N=C/c1ccc([N+](=O)[O-])cc1	-3	-1	-1	0	.	.
COc1ccccc1OCC(=O)N/N=C/c1ccc([N+](=O)[O-])cc1	0	2	-24	0	.	.
O=C1CCC(=O)N1CCC1=CCCCC1	14	1	4	0	.	.
c1ccc(CN2CCN(C3CCCCCC3)CC2)cc1	2	-1	70*	0	7	17
CCCC(=O)N1CCN(c2cccc3c2C(=O)N(Cc2cnn(C)c2C)C3=O)CC1	10	-2	97*	0	-2	-6
O=C(CNCc1ccccn1)Nc1ccc([N+](=O)[O-])cc1C(=O)Nc1ccccc1F	-8	-2	75*	-2	18	24
O=C(CC1c2ccccc2Oc2ccccc21)Nc1ccccn1	25	0	17	0	.	.
CCOC(=O)c1cnc(-n2[nH]c(C)cc2=O)[nH]c1=O	3	3	84*	0	98*	96*
CCOc1cc(NC(=O)c2ccccn2)c(OCC)cc1NC(C)=O	6	0	60*	0	52*	76*
CCN1CCN(CCOCCOc2ccc(CCC(C)=O)cc2)CC1	9	1	66*	0	7	7
O=C(O)CCC(=O)Nc1ccc(Cl)c(C(=O)O)c1	9	-1	6	0	.	.
Nc1cccc(-c2nc3ccc(N)cc3[nH]2)c1	-9	-8	2	0	.	.
COc1cc(N2CCN(C(=O)c3ccc(OC)c(OC)c3)CC2)nc(C)n1	8	0	107*	0	-4	-8
CCOC(=O)C(Cl)NNc1ccccc1[N+](=O)[O-] (centres undefined)	-9	-1	72*	0	20	-1
O=[N+]([O-])c1ccccc1CN1CCN(C2CC3CCC2C3)CC1 (centres undefined)	-2	-1	67*	0	11	11
Cc1ccc(C(=O)NCC2Cc3cccc(-c4nc(C)cnc4C)c3O2)c(C)c1 (centres undefined)	1	-1	12	0	.	.
SMILES	TEAD-YAP block	GPR151 activ	MITF inh	FBW7 activator	MITF inh conf	AS interf ctr
CN1CCc2c1nc1ccccc1c2NC(=O)CNC1CC1	-7	0	53*	0	16	24
O=C(c1ccccc1F)N1CCN(Cc2ccccc2[N+](=O)[O-])CC1	-3	0	62*	0	7	17
O=C(c1ccccc1F)N1CCN(Cc2ccccc2C(F)(F)F)CC1	-3	-1	58*	0	1	-9
CCOc1cccc(OCCCN2CCN(CC)CC2)c1	-2	-2	74*	0	18	16
CC1CCN(CC(=O)Nc2ccc(N3CCCCCC3)cc2)CC1	-2	4	52*	0	20	33*
CCOC(c1ccccc1)c1ccc2c(c1)CN(C(=O)Cc1c(C)noc1C)CCO2 (centres undefined)	-4	-1	75*	0	-5	-4

From PubChem BioAssay
